Rows were chosen to be rich in hits. Some 21% of all compounds tested hit in one or more screens of this group.
HCMV inh: blocks human cytomegalovirus replication; HFF cells, HCMV-luciferase reporter, 72 h; hits give low values; activity change, negative = inhibition, % at 57.5 µM; actives 4.5% (n = 410,000); in the data active = activity change below about -60%; inconclusive = no clear call, values can overlap the other calls; inactive = above about -39%; note: % is set by controls: 0 for no effect and ±100 for the full control effect
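Luciferase read-out from HCMV-luciferase-infected HFFs (MOI 1 PFU/cell) 72 h post infection at 37C; compounds added after 16 h cell attachment; activity normalized between buffer-only basal and Salinomycin (10uM) inhibitor controls.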
CHX counter: counter-screen for Shiga toxin inhibitors: cycloheximide protein synthesis inhibition; actives 12% (n = 300,000); max response, %; cell reporter, cycloheximide protein synthesis inhibition counterscreen; in the data active = max response mostly above about 13%, no sharp cut-off; inactive = mostly below about 14%; note: read at 38.3 µM for the half of the compounds with a filed dose; 0% is about no effect
Pf growth 96h: inhibits malaria parasite growth, 96 h. actives 6.9% (n = 320,000). Potency, µM (titrated, usually from 28.7 µM), for inactives: at the top dose activity change, negative = inhibition, actives largely listed as inhibitors. AID 504834. P. falciparum luciferase reporter growth, 96 h; note: potency is the fitted concentration of half-maximal effect; % is set by controls: 0 for no effect and ±100 for the full control effect
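Luminescence readout: decreased luciferase signal marks inhibited growth of reporter-expressing P. falciparum in infected red cells (2% hematocrit, 0.05% parasitemia final), exposed to compound two generations (96 h, 37 C, 5% CO2).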
Shiga toxin inh: inhibitors of Shiga toxin in Vero cells; actives 9.2% (n = 290,000); inhibition, % at 38.7 µM; Vero cells, Shiga toxin protein synthesis inhibition reporter; in the data active = inhibition mostly above about 28%, no sharp cut-off; inactive = mostly below about 43%; note: 0% is about no effect
HCV inh: inhibitors of hepatitis C virus infection | AID 651820 | Huh7.5.1 HCVcc-Cre infection, luciferase reporter, 44 h | Potency, µM (top dose mostly 41.8 µM), without a hit: at the top dose activity change, negative = inhibition, hits mostly inhibitors | actives 3.4% (n = 340,000); note: potency is the fitted concentration of half-maximal effect; % is set by controls: 0 for no effect and ±100 for the full control effect
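Cells (1,000/well) were plated 4 h before compound, then infected with HCVcc-Cre virus (~0.5 moi). After 44 h further culture, infection was read as luciferase luminescence following a 15 min substrate incubation at room temperature.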
Pf growth 48h: inhibits P. falciparum growth in the first generation, 48 h; P. falciparum luciferase growth in erythrocytes, 48 h; Potency, µM (doses to about 28.7 µM), for the others: at the top dose activity change, negative = inhibition, most hits filed as inhibitors; actives 5.9% (n = 310,000); AID 504832; note: potency is the fitted concentration of half-maximal effect; % is set by controls: 0 for no effect and ±100 for the full control effect
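Luminescence readout; reporter = integrated firefly luciferase in P. falciparum. RBC culture at 2% hematocrit, 0.1% parasitemia final, 37 C/5% CO2; decreased signal taken as growth inhibition.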
An asterisk follows results filed as active; u = inconclusive; x = no result given; [ ] = another dose, or the depositor's remark. Unless noted, calls come from the whole dose curve; as a rule, active = well fitted inhibition curve with a large enough effect; inconclusive = small, poorly fitted or top-dose-only effect, or another doubt; inactive = no such curve, though single readings can be large or run the other way.

SMILES | HCMV inh | CHX counter | Pf growth 96h | Shiga toxin inh | HCV inh | Pf growth 48h
O=C1CCC(OCc2ccccc2)CCN1CC[C@@H](Sc1ccccc1)c1ccccc1 (stereo partly drawn) | 12 | x | x | x | x | x
CCOC(=O)c1c(/N=C/c2cccc(C)c2O)sc2c1CCN(C)C2 | x | -3 | 1.7µM* | -7 | -4% | u
Cc1nn(Cc2ccccc2)c(Cl)c1/C=C/C(=O)OCC(=O)NC(C)C(C)C (stereo not drawn) | -6 | -1 | -18% | -5 | u | -8%
COC(=O)c1cc2occc2n1Cc1nc(-c2cccc(Cl)c2)oc1C | -2 | -4 | u | -11 | -8%[8.37 µM] | 1%
Fc1cccc(-c2nnn3c2nc(NCc2ccc4c(c2)OCO4)c2ccccc23)c1 | 44 | x | x | x | x | x
O=C(NC1CCCCC1)C(c1ccc2ncccc2c1)N(Cc1cccs1)C(=O)c1cccs1 (stereo not drawn) | u | 12 | u | -23 | u | 12µM*
O=S(=O)(NCC(c1cccnc1)N1CCN(Cc2ccccc2)CC1)c1cc(F)ccc1F (stereo not drawn) | -4 | -3 | 10µM* | -12 | 4% | u
COc1ccc(NC(=O)c2cc(-c3cc(Cl)ccc3O)n[nH]2)c(OC)c1 | 8 | -4 | u | -6 | u | u
Cn1c(N2CCN(c3ccccn3)CC2)nc2c1c(=O)n(Cc1ccccc1Cl)c(=O)n2C | 74 | x | x | x | 19% | x
Cc1cccc(NC(=O)CSc2ncc3c(n2)-c2ccccc2N(Cc2ccc(F)cc2)S3(=O)=O)c1C | -12 | x | x | x | x | x
C[N+](C)(C)c1ccc(/C=N/Nc2nc(Cl)c(C#N)c(Cl)c2Cl)cc1 | -35 | -3 | u | -7 | 31% | 2.1µM*
CCc1ccccc1NC(=O)c1sc(-n2nc(C)c(Cc3ccccc3)c2C)nc1C | 19 | x | x | x | x | x
Nc1cc(C(F)(F)F)ccc1Nc1ccccc1 | -26 | 28* | 0% | 77* | -1% | 6%
COc1ccc(CCN(Cc2cccs2)S(=O)(=O)c2ccc(-n3cnnn3)cc2)cc1OC | u | 2 | 73% | -9 | 11µM* | u
O=C(NCc1ccccc1)NC1CC2CCC(C1)N2Cc1ccco1 (stereo not drawn) | 43 | -4 | -21% | 23 | 8% | -4%
CSc1ccc(CSCC(=O)N2CCN(S(=O)(=O)c3ccc(C)cc3C)CC2)cc1 | -20 | x | -59% | x | 8.9µM* | 12µM*
Nc1nnc(SCC(=O)NC2CCCCCC2)s1 | -22 | x | u | x | 9% | -23%
CCOc1cc(C2NC(=O)CCC2[N+](=O)[O-])cc(Br)c1OCC (stereo not drawn) | -1 | -2 | 3% | -6 | 23% | -28%[0.00184 µM]
CN(C)c1ccc(/C=N\NC(=O)CC#N)cc1 | -13 | 30 | 90% | 35* | 0% | 62%
O=C(O)c1ccccc1C(=O)N1CC=C(c2ccccc2)CC1 | -30 | 27* | 37% | 72 | u | u
NC(=S)N=Nc1c(O)[nH]c2c(Cl)cc(Cl)cc12 | 16 | x | x | x | -25% | x
COc1ccccc1NC(=O)N1CCC(CN2CCc3ccccc3C2)CC1 | 19 | x | x | x | x | x
COc1ccc(Cl)cc1NC(=O)Cn1nc(C(F)(F)F)c2c1CCCC2 | -22 | x | x | x | x | x
COc1ccc(-n2nnc3c(SCC(=O)Nc4ccc5c(c4)OCCO5)ncnc32)cc1 | x | 1 | x | -1 | x | 8%
O=c1[nH]c2ccc(S(=O)(=O)N3CCN(S(=O)(=O)c4c(F)cccc4F)CC3)cc2[nH]c1=O | x | -3 | x | -2 | x | x
CCN(CC)S(=O)(=O)c1ccc(Oc2ccccc2OC)cc1 | 8 | -3 | u | 17 | u | u
CN1CCN(c2ccccc2NC(=S)NC(=O)c2cc3ccccc3o2)CC1 | 32 | 5 | 19% | -10 | 2% | u
COc1ccc(-c2cc(=Nc3ccccc3)c3cc(C)ccc3o2)cc1 | 27 | 86* | 65% | 97* | 3% | 84%

High-throughput results: PubChem, National Center for Advancing Translational Sciences (NCATS)
